In the library only some 1.9% were active in any assay of this set; here they are far more common.
LYPLA2 inh – blocks human lysophospholipase 2, a PME1 counter-screen; O95372; recombinant LYPLA2, FP-Rh probe fluorescence polarization; inhibition, % at 5.9 µM; 0.38% of 320,000 active; AID 2177;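 active = inhibition above the screen-wide mean plus 3 SD, limit set per campaign, cut at about 26% in these data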;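 note: 0% = LYPLA2 with DMSO and 100% = wells lacking LYPLA2 enzyme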
Target sequence (O95372 whole entry, looked up): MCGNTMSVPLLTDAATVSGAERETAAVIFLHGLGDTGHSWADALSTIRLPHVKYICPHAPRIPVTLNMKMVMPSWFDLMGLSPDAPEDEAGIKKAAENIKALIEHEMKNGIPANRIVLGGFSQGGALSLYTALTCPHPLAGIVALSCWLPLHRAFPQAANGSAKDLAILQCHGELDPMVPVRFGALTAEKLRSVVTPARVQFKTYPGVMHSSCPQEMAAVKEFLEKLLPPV
LYPLA1 counter – LYPLA1 (human) inhibition in PME1 counter-screen | inhibition, % at 5.9 µM | 0.16% of 320,000 active | recombinant LYPLA1, FP-Rh probe fluorescence polarization | AID 2174;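 active = inhibition above the mean of all tested compounds plus 3 SD, set per campaign, cut at about 14% in these data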;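 note: inhibitors block serine hydrolase probe labeling of LYPLA1 so polarization falls; 0% = enzyme with DMSO and 100% = wells lacking LYPLA1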
GSTO1 counter – blocks human GSTO1 in RBBP9 counter-screen; inhibition, % at 5.96 µM; recombinant GSTO1, activity-based probe fluorescence polarization; 1.1% of 300,000 active;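 active = inhibition above the campaign mean inhibition plus 3 SD, cut at about 35% in these data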;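 note: 0% = GSTO1-1 with DMSO and 100% = wells lacking GSTO1-1 enzyme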
PREPL inh – human PREPL enzyme inhibition; 0.68% of 320,000 active; inhibition, % at 5.96 µM; Q4J6C6; recombinant PREPL, fluorescence polarization activity-based probe;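 note: 0% = enzyme with DMSO and 100% = wells lacking enzyme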
Fam108B inh – blocks mouse Fam108B hydrolase in RBBP9 counter-screen. AID 1947. recombinant Fam108B, FP-Rh probe fluorescence polarization. inhibition, % at 9.51 µM. 0.33% of 300,000 active;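 active = inhibition above the screen mean inhibition plus 3 SD, computed separately per campaign, cut at about 18% in these data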;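 note: inhibitors lower polarization as less probe binds the enzyme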
PME-1 primary – PME-1 (human) inhibition; Q9Y570; recombinant PME-1, FP-Rh probe fluorescence polarization; inhibition, % at 5.9 µM; 0.53% of 320,000 active;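 active = inhibition above the campaign mean of all compounds plus 3 SD, cut at about 26% in these data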;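 note: competitive labeling of PME-1 active site by serine hydrolase directed probe; 0% = PME-1 with DMSO and 100% = wells lacking PME-1 enzyme; inhibitors block probe labeling so polarization falls and inhibition rises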
PREPL confirm – confirmation of human PREPL enzyme inhibitors. shares compounds with PREPL inh. recombinant PREPL, fluorescence polarization activity probe. inhibition, % at 5.96 µM. 67% of 2,000 active. AID 2803;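 note: 0% = protein with DMSO and 100% = wells lacking protein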
* hit, by the source's call. Cut-off read from the data, not from the text of the source, unless noted: active = inhibition above about 43%; inactive = the rest.

How did CN(C)CCN1C(=O)C(O)=C(C(=O)c2cc3ccccc3o2)C1c1ccc(N(C)C)cc1 (stereo not given) do in these assays?
LYPLA2 inh: -9; LYPLA1 counter: -1; GSTO1 counter: 1; PREPL inh: 51*; Fam108B inh: 2; PME-1 primary: -4; PREPL confirm: 54*

Results for O=C(O)/C=C1\NC(=O)c2ccccc21 ?
LYPLA2 inh: -5; LYPLA1 counter: -2; GSTO1 counter: 3; PREPL inh: 2; Fam108B inh: 2; PME-1 primary: 2

How did CCC(CO)NC1=C([N+](=O)[O-])C(=O)CC(C)(C)C1 (stereo not given) do in these assays?
LYPLA2 inh: -5; LYPLA1 counter: 1; GSTO1 counter: -4; PREPL inh: 1; Fam108B inh: -1; PME-1 primary: -11

How did CN(C)c1ccc(C(=O)N/N=C/c2ccccn2)cc1 do in these assays?
LYPLA2 inh: 3; LYPLA1 counter: 3; GSTO1 counter: 2; PREPL inh: 1; Fam108B inh: 3; PME-1 primary: 1

Results for CC(=O)c1ccc(N2CCN(c3ccc(C(N)=O)cc3[N+](=O)[O-])CC2)cc1 ?
LYPLA2 inh: 23; LYPLA1 counter: 10; GSTO1 counter: 5; PREPL inh: 16; Fam108B inh: -1; PME-1 primary: 7

How did CC(=O)Nc1ccc(NC(=O)COC(=O)c2c(-c3ccccc3)noc2C)cc1 do in these assays?
LYPLA2 inh: -2; LYPLA1 counter: -8; PREPL inh: 0; PME-1 primary: 5

Results for COc1cc(/C=C2/C(=O)NN(c3ccc(Cl)c(Cl)c3)C2=O)cc([N+](=O)[O-])c1O ?
LYPLA2 inh: 9; LYPLA1 counter: 9; GSTO1 counter: 17; PREPL inh: 53*; Fam108B inh: 12; PME-1 primary: 17; PREPL confirm: 20

How did O=C(CCN1CCCCCC1)Nc1ccc2c(c1)OCCO2 do in these assays?
LYPLA2 inh: 0; LYPLA1 counter: 2; GSTO1 counter: 3; PREPL inh: 45*; Fam108B inh: 1; PME-1 primary: 6; PREPL confirm: 12

Results for COc1cc2c(cc1OC)C(Cc1ccc(O)c(Oc3ccc(C[C@H]4c5cc(OC)c(OC)cc5CCN4C)cc3)c1)N(C)CC2 (stereo not given in full) ?
PREPL inh: 45*; PREPL confirm: 52*

What do the screens show for `CN1CCN(CCCN2c3ccccc3Sc3ccc(Cl)cc32)CC1`?
LYPLA2 inh: 7; LYPLA1 counter: 3; GSTO1 counter: -2; PREPL inh: 63*; Fam108B inh: 6; PME-1 primary: 14; PREPL confirm: 55*

What do the screens show for `O=C(COc1ccccc1Cl)Nc1ccc(N2CCN(C(=O)c3ccccc3)CC2)cc1`?
LYPLA2 inh: 14; LYPLA1 counter: -1; GSTO1 counter: -10; PREPL inh: 64*; Fam108B inh: -2; PME-1 primary: 1; PREPL confirm: 62*

What do the screens show for `COc1ccc(/C=C2/C(=O)N(c3c(F)c(F)c(F)c(F)c3F)N=C2C)cc1`?
LYPLA2 inh: 5; LYPLA1 counter: 2; GSTO1 counter: -6; PREPL inh: 5; Fam108B inh: -2; PME-1 primary: 4

How did CC1=CN2C(=N)/C(=C/c3ccco3)C(=O)N=C2S1 do in these assays?
LYPLA2 inh: 1; LYPLA1 counter: -5; GSTO1 counter: -8; PREPL inh: 5; Fam108B inh: -12; PME-1 primary: -1

How did Cc1cnc(C(=O)OCc2ccc(C#N)cc2)cn1 do in these assays?
LYPLA2 inh: 4; LYPLA1 counter: 4; GSTO1 counter: 5; PREPL inh: 4; Fam108B inh: -4; PME-1 primary: 1

Results for COc1ccc(-n2nc(C(=O)NCC(=O)N3CCN(C)CC3)c3ccccc3c2=O)cc1 ?
LYPLA2 inh: 8; LYPLA1 counter: 2; GSTO1 counter: 6; PREPL inh: 8; Fam108B inh: 1; PME-1 primary: 4

What do the screens show for `Cc1ccc(C(=O)NC(=S)Nc2ccc(N3CCN(C(=O)c4ccco4)CC3)cc2)cc1`?
LYPLA2 inh: 18; LYPLA1 counter: 4; GSTO1 counter: 0; PREPL inh: 48*; Fam108B inh: 3; PME-1 primary: 9; PREPL confirm: 37

Screens (PubChem)
